mut p53 SMM: binders of human mutant p53, primary screen, biochemical, small molecule microarray, anti-GST fluorescence. mutant tumor protein p53 (GST-tagged), Homo sapiens. small molecule microarray binding. calls only. 0.4% of 17,000 active. AID 624136, 2012;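 active = compounds whose four printed spots each glow above background more than chance allows, each with a p-value under 7%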
STAT3 SMM: STAT3 binders, primary screen, biochemical, small molecule microarray, single point, set 2; His-STAT3 binding, anti-His fluorescence; AID 624138, 2012; calls only; Signal transducer and activator of transcription 3 (Homo sapiens), P40763; 0.2% of 17,000 active;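 active = compounds whose four printed spots each show fluorescence over background unusually high for their array block, chance value under 7%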
Target sequence (P40763 whole entry, looked up): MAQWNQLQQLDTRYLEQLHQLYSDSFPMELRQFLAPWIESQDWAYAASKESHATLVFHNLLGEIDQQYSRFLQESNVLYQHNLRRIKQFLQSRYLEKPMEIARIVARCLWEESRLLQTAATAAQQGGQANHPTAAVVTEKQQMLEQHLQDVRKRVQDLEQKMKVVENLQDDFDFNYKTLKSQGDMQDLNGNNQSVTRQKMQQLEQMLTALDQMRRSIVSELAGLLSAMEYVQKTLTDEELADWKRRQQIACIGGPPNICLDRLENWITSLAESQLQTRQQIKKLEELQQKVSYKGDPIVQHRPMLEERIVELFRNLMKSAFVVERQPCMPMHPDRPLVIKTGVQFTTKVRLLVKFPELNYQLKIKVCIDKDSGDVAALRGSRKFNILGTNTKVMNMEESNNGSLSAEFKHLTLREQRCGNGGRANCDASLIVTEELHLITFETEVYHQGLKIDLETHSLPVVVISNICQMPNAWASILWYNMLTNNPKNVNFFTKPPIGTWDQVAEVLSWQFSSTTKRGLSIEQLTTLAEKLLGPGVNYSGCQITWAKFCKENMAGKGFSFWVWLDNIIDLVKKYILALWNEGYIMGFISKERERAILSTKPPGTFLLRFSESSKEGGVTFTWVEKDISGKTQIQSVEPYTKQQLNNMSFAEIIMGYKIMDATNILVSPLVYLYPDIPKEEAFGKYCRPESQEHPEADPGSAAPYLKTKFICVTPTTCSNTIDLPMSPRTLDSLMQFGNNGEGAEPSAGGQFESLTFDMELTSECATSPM
NFkB SMM: binders of NF-kB p50 subunit, primary screen, biochemical, small molecule microarray, anti-His fluorescence. anti-His fluorescence binding. 1.3% of 17,000 active. Nuclear factor NF-kappa-B p105 subunit (Homo sapiens), P19838. AID 624139, 2012. calls only;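 active = spot fluorescence over background significantly raised, with a chance value under 7% in all four replicate spots of the compound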;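 note: probe protein is his-tagged human p50 processed subunit at 1 µg/ml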
Myc binder: binders of human c-Myc, primary screen, biochemical, small molecule microarray, anti-His fluorescence; AID 624141, 2012; 1.5% of 17,000 active; Myc proto-oncogene protein (Homo sapiens), P01106; calls only; His-c-Myc binding;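 active = spot fluorescence over background with P-value below 7% in all four replicate spots, showing protein binding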
Calls only; - = inactive; + = active, no number. This is a sample that favours compounds with a hit; in the whole collection about 2.4% have one here.

SMILES	mut p53 SMM	STAT3 SMM	NFkB SMM	Myc binder
C=CC(C)(C)[C@@]12C[C@H]3C(=O)Nc4ccccc4C(=O)N3[C@@H]1Nc1ccccc12	-	-	-	-
N#CCCN(CCC#N)C(=O)c1ccccc1Oc1ccccc1	-	-	-	-
CN1CCc2nc(SCC(=O)Nc3ccc(C(C)(C)C)cc3)c(C#N)cc2C1	-	-	-	-
CCn1nccc1C(=O)Nc1nc2ccccc2n1CCN1CCCCC1	-	-	-	+
CCn1cc(C(C)NC(=S)Nc2cccc([N+](=O)[O-])c2)c(C)n1 (centres undefined)	-	-	-	+
COC(=O)c1cc(C)sc1NC(=S)NC(C)c1cn(C)nc1C (centres undefined)	-	-	-	-
CC(C)=CCC[C@](C)(O[C@@H]1O[C@H](CO[C@@H]2O[C@@H](CO)[C@H](O)[C@H]2O)[C@@H](O)[C@H](O)[C@H]1O)[C@H]1CC[C@]2(C)C1[C@H](O)CC1[C@@]3(C)CC[C@H](O[C@@H]4O[C@H](CO)[C@@H](O)[C@H](O)[C@H]4O[C@@H]4O[C@H](CO)[C@@H](O)[C@H](O)[C@H]4O)C(C)(C)C3CC[C@]12C (some centres undefined)	-	-	+	+
CC(C)(O)C1Oc2cc3occ(-c4ccc(O)cc4)c(=O)c3c(O)c2C1O (centres undefined)	-	-	-	-
O=C(CC1(O)C(=O)N(Cc2ccc(Cl)cc2)c2ccc(Cl)cc21)c1ccc2c(c1)OCCO2 (centres undefined)	-	-	-	-
C/C=C(\C)CC(/C=C(\C)C(O)C(C)/C=C(\C)C(O)C(C)/C=C/C(O)C/C=C/C(O)C(O)C(=O)O)C(=O)O (centres undefined)	-	-	-	-
COc1ccc(OC)c(S(=O)(=O)ON2C(=O)c3ccccc3C2=O)c1	-	-	-	+
C=CCOC(=O)[C@H]1[C@@H]2C(=O)O[C@@H](c3ccccc3)[C@@H](c3ccccc3)N2[C@@H](c2ccc(OCCOC(=O)[C@@H]3C[C@@H]4C(=O)N[C@@H](CC(C)C)C(=O)N4[C@@H]3c3cccc(OCCO)c3)cc2)[C@]12C(=O)Nc1ccc(I)cc12	+	-	+	-
C[C@@H]1CCCCO[C@@H](CN(C)C(=O)CCC(F)(F)F)[C@H](C)CN([C@@H](C)CO)C(=O)c2cc(NS(=O)(=O)c3ccccc3)ccc2O1	-	-	+	+
C[C@@H]1CCCCO[C@@H](CN(C)C(=O)c2ccccc2)[C@@H](C)CN([C@H](C)CO)C(=O)c2cc(NC(=O)Nc3cccc4ccccc34)ccc2O1	+	-	+	+
CN(CC(=O)O)S(=O)(=O)c1ccc2c(c1)OCCO2	-	-	-	-
COc1ccccc1CC(=O)Nc1cc(Cl)ccc1O	-	-	-	-
COC(=O)C1=COC(O[C@@H]2O[C@H](CO)[C@@H](O)[C@H](O)[C@H]2O)[C@@H]2[C@@](C)(O)CC[C@]12O (some centres undefined)	-	-	-	-
C[C@H](CO)N1C[C@H](C)[C@H](CN(C)C)OCCCC[C@H](C)Oc2ccc(NC(=O)C3CCCCC3)cc2C1=O	-	-	-	-
NC(=O)NCC#Cc1ccc2c(c1)[C@]1(C(=O)N2)[C@H](C(=O)N2CCCCCCC2)[C@H]2C(=O)O[C@H](c3ccccc3)[C@H](c3ccccc3)N2[C@@H]1c1ccccc1OCCO	+	-	-	+
CC(C)NC(=O)Nc1ccc2c(c1)C(=O)N([C@@H](C)CO)C[C@@H](C)[C@@H](CN(C)S(=O)(=O)c1ccccc1)OCCCC[C@@H](C)O2	-	+	-	+
O=C(Cn1cc(CN2C(=O)COC[C@H]2c2ccccc2)nn1)Nc1nccs1	+	-	-	-
CNC[C@H]1Oc2ccc(NS(=O)(=O)c3cn(C)cn3)cc2CC(=O)N([C@H](C)CO)C[C@@H]1C	-	-	-	-
CNC[C@@H]1Oc2ccc(NC(=O)C3CC3)cc2C(=O)N([C@H](C)CO)C[C@H]1C	-	-	+	+
C[C@@H]1O[C@@H](O[C@H]2[C@H](O[C@H]3CC[C@@]4(C)C(CC[C@]5(C)C4C=C[C@]46OC[C@@]7(CCC(C)(C)C[C@H]74)[C@@H](O)C[C@]65C)[C@]3(C)CO)O[C@H](CO)[C@@H](O)[C@@H]2O[C@@H]2O[C@H](CO)[C@@H](O[C@@H]3O[C@@H](C)[C@H](O)[C@@H](O)[C@H]3O)[C@H](O)[C@H]2O)[C@H](O)[C@H](O)[C@H]1O (some centres undefined)	-	-	+	+
COCC(C)NCc1ccc(OC)c(OC)c1OC (centres undefined)	-	-	-	+
SMILES	mut p53 SMM	STAT3 SMM	NFkB SMM	Myc binder
CC(C)NC(=O)Nc1cccc2c1O[C@H](CN(C)Cc1ccccc1)[C@H](C)CN([C@@H](C)CO)C2=O	-	-	-	-
C[C@H]1CN([C@@H](C)CO)C(=O)c2cccc(NC(=O)NC3CCCCC3)c2O[C@H]1CN(C)C(=O)NC1CCCCC1	-	-	+	+
COc1ccc2nc(NCc3ccc(OC)c(OC)c3OC)sc2c1	-	-	-	-
O=C(O)CSc1c[nH]c2ccccc12	-	-	-	+
CCOC(=O)c1cnc2c(C)c(C)ccc2c1NCCN(C)C	+	-	-	-
C[C@@H]1CN([C@H](C)CO)C(=O)Cc2cc(NC(=O)Nc3cccc4ccccc34)ccc2O[C@@H]1CN(C)C(=O)Nc1cccc2ccccc12	-	-	+	+
C[C@@H]1CCCCO[C@H](CN(C)CC2CC2)[C@@H](C)CN([C@H](C)CO)C(=O)c2cc(NC(=O)Nc3cccc4ccccc34)ccc2O1	-	-	-	-
Cc1ccc(Cl)cc1N(CC(=O)O)S(C)(=O)=O	-	-	+	+
CC(C)=CCc1c(O)c(CC=C(C)C)c2c(c1O)C(=O)CC(c1ccccc1)O2 (centres undefined)	-	-	-	+
CN(CCC#N)S(=O)(=O)c1cccc2nsnc12	-	-	-	-
C=C(CCCCCCCC(=O)O)C(=O)O	-	-	-	-
Cc1occc1-c1nnc2sc(-c3ccc(-c4ccccc4[N+](=O)[O-])o3)nn12	+	-	-	-
COc1cc(OC)c(O[C@@H]2O[C@H](COC(=O)c3cc(O)c(O)c(O)c3)[C@@H](O)[C@H](O)[C@H]2O)c(OC)c1	-	-	-	-

Screening data deposited in PubChem by Broad Institute.
